# Reference: PubChem BioAssay (NCI)
# About 79,000 compounds went through this panel and 15% of them were active in at least one assay; those are over-represented in the sample as a whole. A number with no mark means an inactive call. Rule as the data show it: active = growth inhibition above about 70%; inactive = the rest.
# Assay: NCI Yeast Anticancer Drug Screen. Data for the mlh1 rad18 strain (AID 175)
# Conditions: S. cerevisiae mlh1 rad18 strain growth inhibition; at 50.0 µM; hits give high values
# Summary of the method: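 Cells of a genetically altered yeast strain, deficient in DNA damage repair, were treated with compound. Their growth was then compared with that of vehicle-treated cultures to give inhibition.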
row,Compound,growth inhibition [%]
1,OCc1c(-c2ccc(Cl)cc2)c(-c2ccc(Cl)cc2)c2n1CCC2,-6.85
2,CCOC(=O)c1[nH]c(Cc2[nH]c(Cc3[nH]c(C(=O)OCC)c(C)c3C(=O)OCC)c(C(=O)OCC)c2C)c(C(=O)OCC)c1C,8.55
3,Cc1oc2nc(N(C)C)nc(NN)c2c1C,-13.8
4,CCOC(=O)Cc1nc2ccccc2[nH]c1=O,-17.2
5,NC(=O)Nc1ccc(Cl)cc1[N+](=O)[O-],-7.1
6,C[C@@H]1CC[C@@]2(C)C(C(=O)O)=CCCC2[C@@]1(C)CC(=O)c1ccoc1 (stereo partly drawn),-35.2
7,CC(C)CCC(=O)O,-10.4
8,CC(=O)CC(=O)NC(C)(C)C,7.7
9,CCCCCCC(C)OC(C)=O (stereo not drawn),-13.8
10,O=C(Nc1ccccc1Cl)Oc1ccc(C(=O)c2ccccc2)cc1,13.2
11,Cc1ccc(O)c(C(C)C)c1,-8.6
12,Cc1ccc(O)c(C(C)(C)C)c1,8.5
13,CCC(=O)OCCCC1CCCO1 (stereo not drawn),-2.05
14,CCC1CN1C(=O)c1cc(C(=O)N2CC2CC)cc(C(=O)N2CC2CC)c1 (stereo not drawn),20
15,CC1=C(C(=O)NCCc2ccccc2)CC(C(=O)NCCc2ccccc2)=C(C)N1,-32.1
16,C[C@@H](O)CO,13.2
17,CC1(c2ccccc2)CCC(=O)NC1 (stereo not drawn),11.6
18,Cc1ccccc1N(CCC#N)C1=NN(C(=O)CC(=O)Nc2ccccc2)C(c2ccccc2)C1 (stereo not drawn),-7.2
